Assays:
[1] = tested on: CHO; assay: % viability of CHO cells (MTT); higher = less toxic; conditions: 48 h
Procedure, shortened: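 CHO cells were seeded at 10^6 cells/well in 200 µL and left overnight to attach. The medium was then replaced with fresh medium containing compound at 2 or 20 µM for 48 h. Survival was read colorimetrically with the tetrazolium (MTT) assay. Percent viability was expressed relative to untreated cells.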

[2] = tested on: HepG2-A16-CD81; assay: % inhibition of HepG2 viability (CellTiter-Glo); higher = more toxic; conditions: 5 µM
[3] = tested on: Plasmodium falciparum NF54 stage IV/V gametocytes; assay: % inhibition of gametocyte viability (PrestoBlue); higher = more inhibition; conditions: 48 h
Procedure, shortened: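 Stage IV/V NF54 gametocytes (2% gametocytaemia, 5% haematocrit, 100 µL/well) were exposed to compound at 1 or 5 µM. Incubation was 48 h at 37 °C, stationary and hypoxic, followed by 10 µL PrestoBlue for 2 h. Fluorescence at 612 nm was read on 70 µL of transferred supernatant. Percent inhibition of gametocyte viability was normalised to DMSO and kill controls from a single run.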

[4] = tested on: Plasmodium falciparum NF54 asexual blood stage; assay: % inhibition of asexual blood stage proliferation (pLDH); higher = more inhibition; conditions: 72 h
Procedure, shortened: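 Plasmodium falciparum NF54 ring-stage cultures (1% haematocrit, 2% parasitaemia) were exposed to compound at 2 or 20 µM in 96-well plates. Incubation was 72 h at 37 °C under 4% CO2, 3% O2 and 93% N2. Survival was read colorimetrically at 620 nm with the parasite lactate dehydrogenase assay. Percent inhibition of asexual proliferation was normalised to DMSO and kill controls, and the screen was run on two separate occasions.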

[5] = tested on: Plasmodium falciparum NF54 stage IV/V gametocytes; assay: % inhibition of gametocyte viability (ATP bioluminescence); higher = more inhibition; conditions: 24 h
Procedure, shortened: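 In 96-well plates, compound at 1 or 5 µM was added to 30,000 density-gradient-enriched stage IV/V NF54 gametocytes per well and incubated for 24 h at 37 °C. ATP readout used the Promega BacTiter Glo bioluminescence system. Percent inhibition of gametocyte viability comes from a single run, normalised to control wells.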

[6] = tested on: Plasmodium falciparum NF54 stage IV/V gametocytes; assay: % inhibition of gametocyte viability (luciferase reporter); higher = more inhibition; conditions: 48 h
Procedure, shortened: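 Percent inhibition was normalised to controls from a single run. Stage IV/V gametocytes of the NF54-Pfs16-GFP-Luc line, at 2% gametocytaemia and 2% haematocrit, were exposed to compound at 1 or 5 µM for 48 h at 37 °C under stationary, hypoxic conditions. Luminescence was then read from 30 µL lysate mixed with 30 µL Promega luciferin substrate on a GloMax-Multi+ reader with 10 s integration.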

[7] = tested on: Plasmodium berghei ANKA liver stage in HepG2-A16-CD81; assay: % inhibition of liver stage parasite viability (luciferase); higher = more inhibition; conditions: 5 µM; 48 h
Description: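 Single-concentration screen of the MMV Pandemic Response Box. P. falciparum NF54 asexual blood stages: pLDH assay, 72 h at 37 °C, 2 and 20 µM, n=2. Stage IV/V gametocytes (NF54): luciferase reporter (NF54-Pfs16-GFP-Luc, 48 h), ATP bioluminescence (24 h) and PrestoBlue (48 h) at 1 and 5 µM, n=1. P. berghei liver stage (luciferase in HepG2-A16-CD81, 48 h post infection) at 5 µM, n=4. All normalised to DMSO and kill controls as % inhibition.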
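Wherever % inhibition of HepG2 viability (CellTiter-Glo) is given: HepG2-A16-CD81 hepatoma cells plated as in the liver-stage assay but without sporozoites, with DMSO wells as negative and 25 µM puromycin as positive control.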

Row | Compound | % viability of CHO cells ([1]; 2 µM) [%] | % viability of CHO cells ([1]; 20 µM) [%] | % inhibition of HepG2 viability [2] [%] | % inhibition of gametocyte viability ([3]; 1 µM) [%] | % inhibition of gametocyte viability ([3]; 5 µM) [%] | % inhibition of asexual blood stage proliferation ([4]; 2 µM) [%] | % inhibition of asexual blood stage proliferation ([4]; 20 µM) [%] | % inhibition of gametocyte viability ([5]; 1 µM) [%] | % inhibition of gametocyte viability ([5]; 5 µM) [%] | % inhibition of gametocyte viability ([6]; 1 µM) [%] | % inhibition of gametocyte viability ([6]; 5 µM) [%] | % inhibition of liver stage parasite viability [7] [%]
1 | CCOC(=O)/C=C/[C@H](C[C@@H]1CCNC1=O)NC(=O)[C@H](CC)n1cccc(NC(=O)c2cc(C)on2)c1=O | 89 | 79.7 | 0.129 | 12 | 12.7 | 43.3 | 49.5 | < 0 | < 0 | 6.73 | 10.7 | 9.24
2 | Cc1nc(N(C)C(=O)Cc2ccc(-c3ccccn3)cc2)sc1S(N)(=O)=O | 85.2 | 59.1 | -0.405 | 20.7 | 39.1 | -8.1 | -31.8 | 4.11 | < 0 | 17.6 | < 0 | 24.8
3 | Nc1nc2c(ncn2/C=C2/CC2(CO)CO)c(=O)[nH]1 | 102 | 5.45 | -5.92 | 10.2 | 7.42 | 6.02 | 5.03 | < 0 | < 0 | < 0 | 1.19 | 9.21
4 | Cc1cc(Nc2ccc(F)cc2)nc(SCc2nc3ccccc3[nH]2)n1 | 91.4 | 101 | 4.62 | 19 | 32.7 | -9.36 | -3.55 | 1.25 | 33.8 | < 0 | < 0 | 25.6
5 | C[C@@H](NC(=O)c1cccc(-c2c[nH]c(-c3cc4ccccc4cn3)n2)c1)c1ccc(F)cc1 | 91.9 | 101 | -1.52 | 9.05 | 8.49 | 21.8 | 72.3 | 28.5 | 83.2 | 0.447 | 1.09 | 29.1
6 | CSC[C@H]1CN(Cc2c[nH]c3c(N)ncnc23)C[C@@H]1O | 68.9 | 46.2 | 8.54 | < 0 | < 0 | 14.2 | 8.91 | < 0 | < 0 | < 0 | 6.79 | 40.2
7 | CC[N+]1(C/C2=C/CCCCCC2)CCC(NC(=O)C2c3cc(Cl)ccc3Oc3ccc(Cl)cc32)CC1 (configuration not stated) | 100 | 75.9 | 7.74 | < 0 | 41.9 | 21.8 | 101 | < 0 | 44 | 7.3 | 34 | 6.03
8 | COc1nc2ccc(Br)cc2cc1[C@@H](c1ccccc1)[C@@](O)(CCN(C)C)c1cccc2ccccc12 | 107 | 140 | -0.302 | < 0 | < 0 | 82.9 | 101 | < 0 | 49.3 | 14.4 | 19.2 | 31.1
9 | CCCCCCCCCN1C[C@@H](O)[C@H](O)[C@@H](O)[C@@H]1CO | 94.1 | 58.9 | 4.62 | < 0 | 3.2 | 38.4 | 25.3 | < 0 | < 0 | 2.02 | 2.49 | 

— the supplement of paper PMC7801607
